Reference: PubChem BioAssay (NCATS)
Inconclusive results are not listed. Where a call stands in place of a potency, no number is given. The source made the active and inactive calls. The call rests on the fitted dose curve; in most records, active means well fitted inhibition curve with a large enough effect; inconclusive means small, poorly fitted or top-dose-only effect; inactive means no such curve, though single readings can be large or run the other way.

experiment: HTS Assay for Allosteric Antagonists of the Human D2 Dopamine Receptor: Hit Validation in HTRF (AID 624455); conditions: Cells stably expressing D1 dopamine receptor, inhibition mode; series mostly up to 46.1 µM;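 further: stable D1 dopamine receptor cell line scored for blocking the D1 response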
From the text: Dopamine receptors (DARs) are involved in the etiology and/or therapy of a number of neuropsychiatric and endocrine disorders. For instance, all receptor-based antiparkinsonian drugs work via stimulating the D2 DAR subtype whereas all FDA-approved antipsychotic agents are antagonists of this receptor. […] There are three different types of allosteric modulators that we are seeking, two of which will stimulate or augment receptor signaling, allosteric agonists and potentiators, while the third, allosteric antagonists, will attenuate receptor signaling. The present primary screening assay measures compound antagonism after an EC80 addition of dopamine by tracking calcium flux in a […], inducible Hek293 Trex D2 cell line. This assay measures activity of the hits in the D1 HTRF assay.
NIH Chemical Genomics Center [NCGC]
NIH Molecular Libraries Probe Centers Network [MLPCN]
Assay Submitter (PI): David Sibley
Cells stably expressing the D1 dopamine receptor will be run in an HTRF assay and compounds will be examined for the ability to inhibit the D1 mediated response.

Compound	Potency
Cc1cn([C@H]2C[C@H](N=[N+]=[N-])[C@@H](CO)O2)c(=O)[nH]c1=O	inactive
CCOC(=O)C(C)(C)Oc1ccc(Cl)cc1	inactive
CN(C)c1nc(N(C)C)nc(N(C)C)n1	inactive
O=c1c(O)c(-c2ccc(O)c(O)c2)oc2cc(O)cc(O)c12	inactive
CN1CCN2c3ccccc3Cc3ccccc3C2C1 (stereo not given)	inactive
COc1cc2nc(N(C)CCCNC(=O)C3CCCO3)nc(N)c2cc1OC (stereo not given)	inactive
CCC1(c2ccccc2)C(=O)NCNC1=O	inactive
Cc1cn([C@H]2C=C[C@@H](CO)O2)c(=O)[nH]c1=O	inactive
CC12CC3CC(C)(C1)CC(N)(C3)C2	inactive
CCOC(=O)Nc1ccc(NCc2ccc(F)cc2)nc1N	inactive
COc1cc2c(c(OC)c1OC)-c1ccc(OC)c(=O)cc1[C@@H](NC(C)=O)CC2	inactive
OCCN1CCN(CCCN2c3ccccc3Sc3ccc(C(F)(F)F)cc32)CC1	inactive
CC(COc1ccccc1)N(CCCl)Cc1ccccc1 (stereo not given)	inactive
CN1CCC(=C2c3ccccc3C=Cc3ccccc32)CC1	inactive
O=c1c(-c2ccc(O)cc2)coc2cc(O)cc(O)c12	inactive
CN1CCC(=C2c3ccccc3CC(=O)c3sccc32)CC1	inactive
NCCS(=O)(=O)O	inactive
CN1CCN(CCCN2c3ccccc3Sc3ccc(Cl)cc32)CC1	inactive
CN(C)C(=O)C(CCN1CCC(O)(c2ccc(Cl)cc2)CC1)(c1ccccc1)c1ccccc1	inactive
Clc1ccccc1C(c1ccccc1)(c1ccccc1)n1ccnc1	inactive

Compound	Potency
Fc1ccc([C@@H]2CCNC[C@H]2COc2ccc3c(c2)OCO3)cc1	inactive
Cc1ccccc1N1C(=O)c2cc(S(N)(=O)=O)c(Cl)cc2NC1C (stereo not given)	inactive
Cn1ccc2cc3c(cc21)CCN3C(=O)Nc1cccnc1	inactive
O=C1N(c2ccccc2)c2ccccc2C1(Cc1ccncc1)Cc1ccncc1	inactive
COc1ccc(C2CNC(=O)C2)cc1OC1CCCC1 (stereo not given)	inactive
CC1COc2c(N3CCN(C)CC3)c(F)cc3c(=O)c(C(=O)O)cn1c23 (stereo not given)	inactive
NS(=O)(=O)c1cc2c(cc1Cl)NCNS2(=O)=O	inactive
Clc1ccc2nsnc2c1NC1=NCCN1	inactive
CN(C)CCOC(c1ccccc1)c1ccccc1	inactive
Nc1ccn([C@H]2CC[C@@H](CO)O2)c(=O)n1	inactive
CN1C2CCC1CC(OC(=O)C(CO)c1ccccc1)C2 (stereo not given)	inactive
Cc1cc(C(C)(C)C)cc(C)c1CC1=NCCN1	inactive
CC(C)(Oc1ccc(C2CC2(Cl)Cl)cc1)C(=O)O (stereo not given)	inactive
CCCCc1oc2ccccc2c1C(=O)c1cc(I)c(OCCN(CC)CC)c(I)c1	inactive
CC(C)C(=O)Nc1ccc([N+](=O)[O-])c(C(F)(F)F)c1	inactive
CCOC(=O)c1ncn2c1CN(C)C(=O)c1cc(F)ccc1-2	inactive
CC[N+](CC)(CC)CCOc1cccc(OCC[N+](CC)(CC)CC)c1OCC[N+](CC)(CC)CC	inactive
CCc1cccc2c3c([nH]c12)C(CC)(CC(=O)O)OCC3 (stereo not given)	inactive
Cn1c(=O)c2[nH]cnc2n(C)c1=O	inactive
COc1ccc2[nH]cc(CCNC(C)=O)c2c1	inactive
